The whole screen tested about 5,500 compounds, of which about 2,000 (36%) were called active. Roughly 18% stayed inconclusive and do not appear here. No stated cut-off is given here; in the data, active means normalized growth mostly below about 0.91 (no sharp cut-off); inconclusive means no clear call, values can overlap the other calls; inactive means mostly above about 0.92. The list shows a part of the results.
Test: chemical genetic growth profiling, strain panel (AID 1159580);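 further: tested at 20 µM; growth read once vehicle control cultures reached saturation at 30 °C; 1 = growth at the plate median or of vehicle wells; lower values mean less growth of the strain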
Details: S. cerevisiae deletion strains, growth OD

Measured: normalized growth

CC(=O)NCCCCCC(=O)O
inactive: locus YAL013W, strain DEP1, active compounds read low 1.01 | locus YAL021C, strain ccr4, active compounds read low 1.01 | locus YAL026C, strain drs2, active compounds read low 0.978 | locus YAL030W, strain snc1, active compounds read low 0.99 | locus YBL061C, strain skt5, active compounds read low 0.99 | locus YBR009C, strain hhf1, active compounds read low 0.979 | locus YBR021W, strain FUR4, active compounds read low 1.02 | locus YBR023C, strain chs3, active compounds read low 0.984 | locus YBR171W, strain sec66, active compounds read low 0.999 | locus YBR229C, strain ROT2, active compounds read low 1.01 | locus YBR231C, strain swc5, active compounds read low 0.998 | locus YBR279W, strain paf1, active compounds read low 0.998 | locus YCL011C, strain gbp2, active compounds read low 0.968 | locus YCL016C, strain dcc1, active compounds read low 1 | locus YCL029C, strain bik1, active compounds read low 0.988 | locus YCL061C, strain MRC1, active compounds read low 1 | locus YCL069W, strain vba3, active compounds read low 0.979 | locus YCR088W, strain abp1, active compounds read low 0.99 | locus YDL005C, strain med2, active compounds read low 0.984 | locus YDL035C, strain GPR1, active compounds read low 1.02 | locus YDL040C, strain nat1, active compounds read low 0.995 | locus YDL074C, strain BRE1, active compounds read low 1.04 | locus YDL101C, strain DUN1, active compounds read low 1.02 | locus YDL134C, strain PPH21, active compounds read low 1 | locus YDL185W, strain tfp1, active compounds read low 0.985 | locus YDL192W, strain arf1, active compounds read low 0.988 | locus YDR001C, strain nth1, active compounds read low 0.987 | locus YDR069C, strain doa4, active compounds read low 0.993 | locus YDR101C, strain arx1, active compounds read low 0.986 | locus YDR137W, strain rgp1, active compounds read low 1.01 | locus YDR159W, strain sac3, active compounds read low 0.976 | locus YDR162C, strain NBP2, active compounds read low 1.01 | locus YDR195W, strain ref2 0.982 | locus YDR297W, strain sur2, active compounds read low 0.993 | locus YDR318W, strain mcm21, active compounds read low 0.992 | locus YDR334W, strain swr1, active compounds read low 0.979 | locus YDR335W, strain msn5, active compounds read low 1 | locus YDR388W, active compounds read low 0.97 | locus YDR392W, strain spt3, active compounds read low 0.891 | locus YDR502C, strain sam2, active compounds read low 0.98 | locus YEL003W, strain gim4, active compounds read low 0.969 | locus YEL037C, strain rad23, active compounds read low 0.972 | locus YEL061C, strain CIN8 (second series), active compounds read low 0.977 | locus YEL061C, strain CIN8, active compounds read low 1.01 | locus YER015W, strain faa2, active compounds read low 1 | locus YER016W, strain bim1, active compounds read low 0.997 | locus YER110C, active compounds read low 0.986 | locus YER111C, strain swi4, active compounds read low 0.967 | locus YER155C, strain BEM2 (second series), active compounds read low 1.01 | locus YER155C, strain BEM2, active compounds read low 1.01 | locus YER167W, strain BCK2, active compounds read low 1 | locus YFR010W, strain ubp6, active compounds read low 0.983 | locus YGL078C, strain dbp3, active compounds read low 0.974 | locus YGL086W, strain mad1, active compounds read low 1 | locus YGL167C, strain pmr1, active compounds read low 0.969 | locus YGL173C, strain kem1, active compounds read low 0.99 | locus YGL227W, strain vid30, active compounds read low 0.97 | locus YGL240W, strain doc1, active compounds read low 0.993 | locus YGL248W, strain PDE1, active compounds read low 1.03 | locus YGL253W, strain hxk2, active compounds read low 0.991 | locus YGR135W, strain pre9, active compounds read low 0.979 | locus YGR229C, strain SMI1, active compounds read low 1.01 | locus YGR252W, strain gcn5, active compounds read low 0.954 | locus YHR013C, strain ard1, active compounds read low 0.946 | locus YHR027C, strain rpn1, active compounds read low 1.01 | locus YHR030C, strain SLT2, active compounds read low 1.01 | locus YHR079C, strain IRE1 (second series), active compounds read low 0.992 | locus YHR094C, strain hxt1, active compounds read low 0.984 | locus YHR129C, strain ARP1, active compounds read low 1.01 | locus YHR142W, strain chs7, active compounds read low 1.02 | locus YHR200W, strain rpn10, active compounds read low 0.994 | locus YIL066C, strain RNR3, active compounds read low 1.03 | locus YIL073C, strain SPO22, active compounds read low 0.979 | locus YIL125W, strain kgd1, active compounds read low 0.981 | locus YIR030C, strain dcg1, active compounds read low 0.998 | locus YJL092W, strain hpr5, active compounds read low 0.99 | locus YJL095W, strain BCK1 (second series), active compounds read low 1.01 | locus YJL095W, strain BCK1, active compounds read low 1.03 | locus YJL115W, strain asf1, active compounds read low 0.98 | locus YJL129C, strain trk1, active compounds read low 1 | locus YJL134W, strain LCB3, active compounds read low 1.01 | locus YJL154C, strain vps35, active compounds read low 0.978 | locus YJL164C, strain tpk1, active compounds read low 1.02 | locus YJL166W, strain qcr8, active compounds read low 1.01 | locus YJL168C, strain set2, active compounds read low 0.986 | locus YJL187C, strain SWE1 (second series), active compounds read low 1.03
